# Assay results from PubChem BioAssay (Tox21).
# Values joined by “and” are separate entries in the source; they are usually repeats but may differ in a detail not shown here. Identical values can stand only once. Inconclusive results are not listed. A structure can be active in one record and inactive in another. Active and inactive are the calls of the source. The call rests on the fitted dose curve; in most records, active means well fitted curve in the direction sought with a large enough effect in the repeat runs; inconclusive means weak or mixed curves; inactive means no such curve, though single readings can be large; an effect the other way counts as inactive or inconclusive.
# Key:
# [1] = A CellTox Green Cytotoxicity Assay to monitor cytotoxicity in HEK293 cells - 40 hour (AID 1224871); further: nearly all actives have a fitted effect of over 45% in size; further: potency means the concentration at half of the fitted maximal effect
# Procedure, shortened: (§1)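 Cells (HEK293, 600/well) and dye reagent are dispensed together. After 5 h at 37 C, 23 nL compound is pinned in. Plates stay at 37 C for 40 h with fluorescence read at 0h, 8h, 16h, 24h, 32h and 40h.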
# [2] = qHTS RealTime-Glo MT Cell Viability Assay in HEK293 cells - 16 hour (AID 1224872); further: nearly all actives have a fitted effect of over 50% in size; further: potency means the concentration at half of the fitted maximal effect; on activity change, negative = cytotoxicity: top concentration of the series differs between compounds
# Procedure, shortened: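 Assay medium contained NanoLuc luciferase plus cell-permeant prosubstrate, added with HEK293 cells at 600 cells/well. After 5 h at 37 C/5% CO2 compounds were added; plates stayed at 37 C for 40 h with serial luminescence reads.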
# [3] = qHTS RealTime-Glo MT Cell Viability Assay in HEK293 cells - 40 hour (AID 1224874); conditions: RealTime-Glo luminescence; max response: stronger effect = lower value; further: nearly all actives have a fitted effect of over 50% in size; further: potency means the concentration at half of the fitted maximal effect
# Procedure, shortened: (§2)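 Real-time viability in HEK293: signal arises when living cells convert a prosubstrate for NanoLuc in the medium, so luminescence tracks viable cell number. Compound (23 nL, DMSO) added 5 h post-seeding; kinetic reads at 0–40 h, 37 C.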
# [4] = A CellTox Green Cytotoxicity Assay to monitor cytotoxicity in HepG2 cells - 16 hour (AID 1224876); further: nearly all actives have a fitted effect of over 45% in size; further: potency means the concentration at half of the fitted maximal effect
# Procedure, shortened: (§3)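 Cells and non-lytic dye reagent are dispensed together (600 HepG2 cells/well) and incubated 5 h before DMSO compound transfer. Kinetic fluorescence is then recorded in the same wells during 40 h at 37 C.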
# [5] = A CellTox Green Cytotoxicity Assay to monitor cytotoxicity in HepG2 cells - 24 hour (AID 1224878); further: nearly all actives have a fitted effect of over 45% in size; further: potency means the concentration at half of the fitted maximal effect
# Procedure, shortened: as §3
# [6] = A CellTox Green Cytotoxicity Assay to monitor cytotoxicity in HepG2 cells - 40 hour (AID 1224879); further: nearly all actives have a fitted effect of over 40% in size; further: potency means the concentration at half of the fitted maximal effect
# Procedure, shortened: as §3
# [7] = qHTS RealTime-Glo MT Cell Viability Assay in HEK293 cells - 0 hour (AID 1224880); further: top concentration of the series differs between compounds; nearly all actives have a fitted effect of over 45% in size
# Procedure, shortened: as §2
# [8] = A CellTox Green Cytotoxicity Assay to monitor cytotoxicity in HEK293 cells - 24 hour (AID 1224875); further: nearly all actives have a fitted effect of over 45% in size; further: potency means the concentration at half of the fitted maximal effect; on activity change: series mostly up to about 77 µM
# Procedure, shortened: as §1
# [9] = qHTS RealTime-Glo MT Cell Viability Assay in HepG2 cells - 32 hour (AID 1224877); further: nearly all actives have a fitted effect of over 55% in size; further: potency means the concentration at half of the fitted maximal effect
# Procedure, shortened: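 qHTS, HepG2, 600 cells/well, RealTime-Glo (NanoLuc + prosubstrate) added with cells; 5 h preincubation; DMSO compound addition; 37 C; luminescence at 0/8/16/24/32/40 h.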
# [10] = qHTS RealTime-Glo MT Cell Viability Assay in HepG2 cells - 8 hour (AID 1224873); further: nearly all actives have a fitted effect of over 55% in size
# Procedure, shortened: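 Real-time viability: cells seeded at 600 per well together with NanoLuc and cell-permeant prosubstrate, compounds added after 5 h incubation. Luminescence tracked at 0, 8, 16, 24, 32 and 40 h of exposure.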
# On the % scale 0 is the no-effect control and ±100 the full control effect.
structure (smiles),measurement,setting,value
Oc1ccc(Cl)cc1Sc1cc(Cl)ccc1O,Potency,[1],38.8 µM (active) and inactive
same,Potency,[2],21.8 µM (active)
same,Potency,[3],19.5 µM (active) and 23.9 µM (active)
same,Potency,[4],inactive
same,Potency,[5],43.6 µM (active)
same,Potency,[6],48.9 µM (active) and 26.8 µM (active)
same,Potency,[7],inactive
Cc1cc(CCN2CCN(c3nsc4ccccc34)CC2)cc2c1NC(=O)CC2(C)C,Potency,[1],49 µM (active)
same,Potency,[2],13.8 µM (active)
same,Potency,[3],6.92 µM (active)
same,Potency,[8],49 µM (active)
same,Potency,[9],54.9 µM (active)
same,Potency,[7],inactive
NC(=O)C1(N2CCCCC2)CCN(CCCN2c3ccccc3CCc3ccc(Cl)cc32)CC1,Potency,[1],26.8 µM (active)
same,Potency,[2],21.3 µM (active)
same,Potency,[4],26.8 µM (active)
same,Potency,[9],23.9 µM (active)
same,Potency,[5],23.9 µM (active)
same,Potency,[6],23.9 µM (active)
same,Potency,[7],inactive
Nc1c2ccccc2nc2ccccc12,Potency,[1],24.2 µM (active)
same,Potency,[2],19.2 µM (active)
same,Potency,[3],4.83 µM (active) and 2.39 µM (active)
same,Potency,[9],24.2 µM (active) and 10.7 µM (active)
same,Potency,[5],10.7 µM (active)
same,Potency,[6],10.8 µM (active) and 10.7 µM (active)
same,Potency,[7],inactive
CC(C)(C)CC(C)(C)c1ccc(O)c(Cc2ccc(Cl)cc2Cl)c1,Potency,[1],23.9 µM (active)
same,Potency,[2],21.3 µM (active)
same,Potency,[3],23.9 µM (active)
same,Potency,[8],26.8 µM (active)
same,Potency,[7],inactive
CCCCCCCCCOC(=O)c1ccc(O)cc1,Potency,[1],38.3 µM (active)
same,Potency,[2],43 µM (active)
same,Potency,[3],38.3 µM (active)
same,Potency,[8],38.3 µM (active)
same,Potency,[4],48.3 µM (active)
same,Potency,[9],inactive
same,Potency,[5],48.3 µM (active)
same,Potency,[6],48.3 µM (active)
same,Potency,[7],inactive
CSc1cnc(C)cn1,Potency,[1],89.4 µM (active)
same,Potency,[10],inactive
same,max response,[3],7.94% (inactive)
same,Potency,[8],89.4 µM (active)
same,Potency,[4],89.4 µM (active)
same,Potency,[9],inactive
same,Potency,[5],63.3 µM (active)
same,Potency,[6],63.3 µM (active)
same,Potency,[7],inactive
C1CCCC1,Potency,[1],inactive
same,Potency,[10],inactive
same,max response,[3],-2.57% (inactive)
same,Potency,[8],inactive
same,Potency,[4],inactive
same,Potency,[9],inactive
same,Potency,[5],inactive
same,Potency,[6],inactive
same,Potency,[7],inactive
CCOC(=O)c1nc(C(Cl)(Cl)Cl)n(-c2ccc(Cl)cc2Cl)n1,Potency,[1],inactive
same,Potency,[2],inactive
same,max response,[3],-11.5% (inactive)
same,Potency,[8],inactive
same,Potency,[4],inactive
same,Potency,[5],inactive
same,Potency,[6],inactive
same,Potency,[7],inactive
CN(C)CCCOC1(Cc2ccccc2)CCCCCC1,Potency,[1],inactive
same,Potency,[10],inactive
same,max response,[3],0.0267% (inactive)
same,Potency,[8],inactive
same,Potency,[4],inactive
same,Potency,[9],inactive
same,Potency,[5],inactive
same,Potency,[6],inactive
O=C(OC[C@H]1O[C@@H](OC(=O)c2cc(O)c(O)c(OC(=O)c3cc(O)c(O)c(O)c3)c2)[C@H](OC(=O)c2cc(O)c(O)c(OC(=O)c3cc(O)c(O)c(O)c3)c2)[C@@H](OC(=O)c2cc(O)c(O)c(OC(=O)c3cc(O)c(O)c(O)c3)c2)[C@@H]1OC(=O)c1cc(O)c(O)c(OC(=O)c2cc(O)c(O)c(O)c2)c1)c1cc(O)c(O)c(OC(=O)c2cc(O)c(O)c(O)c2)c1,cytotoxicity increase,[1],-40.6% [at 15.8 µM] (inactive)
same,"activity change, negative = cytotoxicity",[2],-9.99% [at 15.8 µM] (inactive)
same,activity change,[8],"-38.6% [at 15.8 µM, stronger effect = higher value] (inactive)"
same,cytotoxicity,[5],-52.4% [at 15.8 µM] (inactive)
same,cytotoxicity increase,[6],-56% [at 15.8 µM] (inactive)
same,"activity change, negative = cytotoxicity",[7],-3.48% [at 15.8 µM] (inactive)
N=C1N=C(N)c2cc3ccccc3cc21,Potency,[1],54.9 µM (active)
same,Potency,[2],27.5 µM (active)
same,Potency,[3],32.1 µM (active)
same,Potency,[8],54.9 µM (active)
same,Potency,[4],43.6 µM (active)
same,Potency,[9],24.5 µM (active)
same,Potency,[5],24.5 µM (active)
same,Potency,[6],24.5 µM (active)
same,Potency,[7],inactive
On1ccccc1=S,Potency,[1],1.09 µM (active)
same,Potency,[2],3.85 µM (active)
same,Potency,[3],3.85 µM (active)
same,Potency,[4],1.93 µM (active)
same,Potency,[9],0.485 µM (active)
same,Potency,[5],0.432 µM (active)
same,Potency,[6],0.385 µM (active)
same,Potency,[7],inactive
Clc1ccc2nsnc2c1NC1=NCCN1,Potency,[1],inactive
same,Potency,[10],inactive
same,max response,[3],0.404% (inactive)
same,Potency,[8],inactive
same,Potency,[4],inactive
same,Potency,[9],inactive
same,Potency,[5],inactive
same,Potency,[6],inactive
same,Potency,[7],inactive
CCCN(CCC)C(=O)C(CCC(=O)OCCCN1CCN(CCOC(=O)Cc2c(C)n(C(=O)c3ccc(Cl)cc3)c3ccc(OC)cc23)CC1)NC(=O)c1ccccc1 (centres undefined),Potency,[1],inactive
same,Potency,[2],21.3 µM (active)
same,Potency,[8],inactive
same,Potency,[4],23.9 µM (active)
same,Potency,[5],23.9 µM (active)
same,Potency,[6],23.9 µM (active)
same,Potency,[7],inactive
CSc1ccc(/C=C2/C(C)=C(CC(=O)O)c3cc(F)ccc32)cc1,Potency,[1],inactive
same,Potency,[10],inactive
same,max response,[3],9.83% (inactive)
same,Potency,[8],inactive
same,Potency,[4],inactive
same,Potency,[9],inactive
same,Potency,[5],inactive
same,Potency,[6],inactive
same,Potency,[7],inactive
CC(C)(C)C(=O)OCOC(=O)[C@@H]1N2C(=O)[C@@H](NC(=O)[C@H](N)c3ccccc3)[C@H]2SC1(C)C,Potency,[1],inactive
same,Potency,[10],inactive
same,max response,[3],5.37% (inactive)
same,Potency,[8],inactive
same,Potency,[4],inactive
same,Potency,[9],inactive
same,Potency,[5],inactive
same,Potency,[6],inactive
same,Potency,[7],inactive
OCCN(CCO)c1nc(N2CCCCC2)c2nc(N(CCO)CCO)nc(N3CCCCC3)c2n1,Potency,[1],19 µM (active)
same,Potency,[10],inactive
same,Potency,[3],26.8 µM (active)
same,Potency,[8],21.3 µM (active)
same,Potency,[4],23.9 µM (active)
same,Potency,[9],inactive
same,Potency,[5],23.9 µM (active)
same,Potency,[6],23.9 µM (active)
same,Potency,[7],inactive
CCN(CC)CCNC(=O)c1c(C)[nH]c(/C=C2\C(=O)Nc3ccc(F)cc32)c1C,Potency,[1],23.9 µM (active)
same,Potency,[2],10.7 µM (active)
same,Potency,[8],23.9 µM (active)
same,Potency,[4],21.3 µM (active)
same,Potency,[9],19 µM (active)
same,Potency,[5],19 µM (active)
same,Potency,[6],9.52 µM (active)
same,Potency,[7],inactive
